ALDH1A1 inh: qHTS Assay for Inhibitors of Aldehyde Dehydrogenase 1 (ALDH1A1); Purified ALDH1A1, NADH fluorescence, propionaldehyde substrate; Aldehyde dehydrogenase 1A1 (Homo sapiens), P00352; 220,000 tested, 7.3% active; AID 1030, 2008; Potency, µM (highest dose often 75.3 µM), for inactives: at the top dose activity, negative = inhibition, usual class: inhibitors; active = well fitted inhibition curve with a large enough effect, not every such curve was filed as active; inconclusive = small, poorly fitted or top-dose-only effect, or another doubt; inactive = no such curve, though single readings can be large or run the other way;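 also: potency is read from the fitted curve at half-maximal effect; plate controls were no enzyme wells and a reference inhibitor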
KDM4E inh: qHTS Assay for Inhibitors of Human Jumonji Domain Containing 2E (JMJD2E); Lysine-specific demethylase 4E (Homo sapiens), B2RXH2; JMJD2E catalytic domain, FDH-coupled NADH fluorescence (FDH is formaldehyde dehydrogenase); Potency, µM (series often up to 57.1 µM), inactives show at the top dose activity change, negative = inhibition, most hits filed as inhibitors; 230,000 tested, 1.6% active; AID 2147, 2009; active = well fitted inhibition curve with a large enough effect, not every such curve was filed as active; inconclusive = small, poorly fitted or top-dose-only effect, or another doubt; inactive = no such curve, though single readings can be large or run the other way;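 also: potency is read from the fitted curve at half-maximal effect; 0% = wells with enzyme and -100% = buffer wells without enzyme; nearly all actives have a fitted effect of over 50% in size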
HTT aggregate: qHTS Multiplex Assay to Identify Dual Action Probes in a Cell Model of Huntington: Aggregate Formation (GFP) | AID 1688, 2009 | Potency, µM (series often up to 46.1 µM), inactives show at the highest dose activity change, negative = inhibition, usual class: inhibitors | 220,000 tested, 1.1% active | PC12 HttQ103-GFP aggregates, Acumen cytometry, 40 h; also: potency is read from the fitted curve at half-maximal effect; % is scaled to controls: 0 for no effect and ±100 for the full control effect; nearly all actives have a fitted effect of over 60% in size
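Inducible Q103 Huntingtin exon 1–GFP PC12 line, 1500 cells/well in phenol red free DMEM with 5% equine and 5% calf serum. Tebufenozide 100 nM induced expression; compounds titrated; aggregates quantified by cytometry.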
HTT cytoprotect: qHTS Multiplex Assay to Identify Dual Action Probes in a Cell Model of Huntington: Cytoprotection (ATP); Potency, µM (doses to about 56.4 µM), for the others: cytoprotection (ATP increase), actives largely listed as activators; 230,000 tested, 0.14% active; PC12 HTT-Q103 induced, cytoprotection, ATP luminescence, 40 h; also: potency is read from the fitted curve at half-maximal effect; % of control where 0% means no effect; nearly all actives have a fitted effect of over 45% in size
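Quantitative HTS on tebufenozide-induced (100 nM) PC12 cells expressing HTTQ103 exon 1–GFP; compounds tested as a concentration series; survival measured via cellular ATP.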
CBFb RUNX1 block: qHTS Assay for Compounds Blocking the Interaction Between CBF-beta and RUNX1 for the Treatment of Acute Myeloid Leukemia. Potency, µM (doses to about 59.8 µM), for the others: at the highest dose activity, negative = inhibition, usual class: inhibitors. AlphaScreen CBFb-His/RUNX1-biotin binding, biochemical. Runt-related transcription factor 1 (Homo sapiens) + Core-binding factor subunit beta …. 230,000 tested, under 10 active; also: % of control where 0% means no effect
Target sequence (Q01196 whole entry, looked up): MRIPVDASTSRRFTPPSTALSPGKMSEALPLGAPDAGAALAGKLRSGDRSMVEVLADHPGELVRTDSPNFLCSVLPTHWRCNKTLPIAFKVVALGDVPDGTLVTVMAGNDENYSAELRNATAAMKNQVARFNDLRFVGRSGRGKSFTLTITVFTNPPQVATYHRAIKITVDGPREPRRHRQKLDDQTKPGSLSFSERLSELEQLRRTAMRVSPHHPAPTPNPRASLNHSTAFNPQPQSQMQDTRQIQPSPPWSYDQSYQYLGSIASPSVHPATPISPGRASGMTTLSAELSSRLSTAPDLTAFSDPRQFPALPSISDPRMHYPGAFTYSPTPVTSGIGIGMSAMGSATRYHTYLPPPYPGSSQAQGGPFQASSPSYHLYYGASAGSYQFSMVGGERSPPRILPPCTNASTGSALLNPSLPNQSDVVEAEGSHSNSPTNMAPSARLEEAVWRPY
Target sequence (Q13951 whole entry, looked up): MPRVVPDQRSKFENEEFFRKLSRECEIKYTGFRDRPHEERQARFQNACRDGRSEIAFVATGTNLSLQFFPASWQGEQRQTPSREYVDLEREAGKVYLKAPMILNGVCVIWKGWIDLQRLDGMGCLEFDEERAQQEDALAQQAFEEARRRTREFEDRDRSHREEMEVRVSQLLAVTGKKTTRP
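His-tagged CBF-beta and biotinylated RUNX1 (30 nM each) were premixed 20 min at room temperature, exposed to compound for 15 min, then given nickel-chelate and streptavidin AlphaScreen beads (50 ng each). After 90 min, AlphaScreen signal was read.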
HPGD block: qHTS Assay for Inhibitors of HPGD (15-Hydroxyprostaglandin Dehydrogenase); Potency, µM, for the others: top-dose activity change, negative = inhibition, most hits filed as inhibitors; purified HPGD, NADH fluorescence kinetic, PGE2 substrate; 15-hydroxyprostaglandin dehydrogenase [NAD(+)] (Homo sapiens), P15428; 150,000 tested, 4.3% active; active = well fitted inhibition curve with a large enough effect, not every such curve was filed as active; inconclusive = small, poorly fitted or top-dose-only effect, or another doubt; inactive = no such curve, though single readings can be large or run the other way; also: potency is read from the fitted curve at half-maximal effect; % is scaled to controls: 0 for no effect and ±100 for the full control effect
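NADH formation kinetics: reaction with 30 uM PGE2 and 1 mM NAD+ (final), 20 nM enzyme, Tris-HCl pH 8 with Tween 20, after 15 min compound preincubation at room temperature. Fluorescence change, last versus first of five reads.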
* = called active by the depositor; u = inconclusive; x = not tested or not shown; ! = not active in a repeat; [ ] = dose if it differs, or a comment. Compounds with a hit are over-represented: about 9.8% of the library has one in this group of screens. Unless noted, calls follow the shape of the dose curve; as a rule, active = well fitted curve in the direction sought with a large enough effect; inconclusive = small, poorly fitted or top-dose-only effect, or another doubt; inactive = no such curve, though single readings can be large; an effect the other way counts as inactive or inconclusive.

SMILES	ALDH1A1 inh	KDM4E inh	HTT aggregate	HTT cytoprotect	CBFb RUNX1 block	HPGD block
COc1cc(/C=C/C(=O)CC(=O)/C=C/c2ccc(O)c(OC)c2)ccc1O	8.9µM*!	35µM*	u	u	-5%	14µM*!
CCc1cc2ccc(C)cc2nc1SCC(=O)NNC(=O)c1ccco1	4µM*	0%	-13%	29%[10 µM]	-6%	0%
C=CCOC(=O)C1=C(C)OC(N)=C(C#N)C1c1ccoc1 (stereo not given)	-10%	u	-12%	18%[10 µM]	3%	-15%
CCOC(=O)c1[nH]c2ccc(OC)cc2c1NC(=O)/C=C/c1ccc2c(c1)OCO2	22%	0%	4%	x	-4%	u
COc1ccc(OCC(O)CNS(=O)(=O)c2ccc(C)cc2)cc1 (stereo not given)	u	2%	1%[9.22 µM]	22%[10 µM]	7%	x
O=C(CSc1cccs1)Nc1ccc2ccccc2c1	u	-4%	7%	13%	12%	28µM*
CN(C)c1ccc(/C=N/O)cc1	-1%	-6%	-7%	-45%	-16%	x
COCCNC(=O)C(C)OC(=O)c1cc2occc2n1C (stereo not given)	32µM*	5%	u	0%	-11%	14µM*
CN(C(=O)c1ccc2c(c1)OCO2)C1(C(=O)NC2CCCC2)CCCCC1	3%	3%	-1%	16%	2%	-3%
Cc1ccc(Nc2nnc(SCC(=O)NC(Cc3c[nH]c4ccccc34)C(=O)O)s2)cc1 (stereo not given)	u	-11%	u	-63%	3%	x
CC1CCCCN1C(=S)NCCc1ccccc1 (stereo not given)	-10%	0%	-23%	-15%	14%	-14%
CN(C(=S)Nc1cccnc1)c1ccc(O)cc1	14µM*	u	u	36%[10 µM]	u	-8%
COc1ccc(CNCC(=O)Nc2ccccc2-n2cccc2)cc1	28µM*	u	6%	-21%[10 µM]	-20%	x
CCOC(=O)C1CCN(C(=O)COC(=O)c2ccc3c(c2)C(=O)N(c2ccc(OCC)cc2)C3=O)CC1	10%	-17%	-5%	2%	7%	x
COc1ccc(S(=O)(=O)NC(C(=O)NCCc2ccccn2)C(C)C)cc1 (stereo not given)	12%	-3%	12%	-59%	3%	x
Cc1ccc(Nc2nc(N)nc(CN3CCN(c4ccccc4F)CC3)n2)cc1	32µM*	-9%	u	-19%	-16%	-11%
CCOCCCn1c(=S)[nH]c2cc(C(=O)NCCOC)ccc2c1=O	u	3%	-10%	-7%	-3%	-25%
CCN1C(c2ccc(F)cc2)=CS/C1=C(\C#N)c1nnc2n1-c1ccccc1SC2	13µM*	2%	-3%	-11%	-12%	u
CCCC(=O)NC(=S)Nc1ccccc1C(F)(F)F	u	8%	19%	8%	1%	-14%
CCOC(=O)n1c(O)c(N=NC(N)=S)c2cc(C)ccc21	x	0%	-3%[9.22 µM]	-6%[10 µM]	-17%	x
O=C(CCCSc1nnc(Nc2ccccc2F)s1)N1CCOCC1	u	-8%	-8%	-41%[10 µM]	-5%	x
COc1cc(CC(=O)Nc2ccc(S(=O)(=O)NC3=NCCCCC3)cc2)cc(OC)c1OC	-4%	3%	14%	-11%	15%	x
Cn1cccc1/C=C1\SC(=S)N(Nc2ccccc2)C1=O	3.5µM*	-2%	17%[9.22 µM]	-13%[10 µM]	-10%	x
c1cncc(-c2nc(N3CCCCCC3)c3ccccc3n2)c1	1.4µM*	-9%	-7%	-3%[0.074 µM]	-3%	-20%
CCOC(=O)c1c(CC(C)C)csc1NC(=O)c1ccccc1C(=O)O	x	-14%	-4%[9.22 µM]	-9%[10 µM]	15%	x
SMILES	ALDH1A1 inh	KDM4E inh	HTT aggregate	HTT cytoprotect	CBFb RUNX1 block	HPGD block
Cc1cccc(-n2c(SCC(=O)N3CC(=O)Nc4ccccc43)nc3ccccc3c2=O)c1C	-8%	u	u	0.89µM*	-15%	-27%
C/C(=N\NC(=O)COc1ccccc1-c1ccccc1)c1ccccn1	2.5µM*	u	15%	5%[10 µM]	u	x
O=C(CSc1c2c(nc3ccccc13)CCCC2)NCc1ccco1	u	u	13µM*	u	-17%	x
Cc1ccc(CNC(=O)C2CCN(S(=O)(=O)N3CCCCC3)CC2)cc1	u	4%	1%	-26%	0%	x
N#CC1=C(N)NC(SCC(=O)Nc2ccccc2)=C(C#N)C12CCCCC2	25µM*	5%	-9%	-5%[10 µM]	2%	-26%
N#CC(c1ccc(F)cc1)c1ccc(C(=O)c2ccccc2)cc1 (stereo not given)	-39%	0%	-8%[9.22 µM]	22%	10%	14µM*
Cc1ccc(S(=O)(=O)N2CCN(S(=O)(=O)N3CCOCC3)CC2)c(C)c1	13µM*	6%	-12%	9%	3%	-10%
COCCOC(=O)c1[nH]c2c(c1C)C(=O)CC(c1ccc(N(C)C)cc1)C2 (stereo not given)	14µM*	-5%	-27%	-5%[10 µM]	-15%	-6%
Cn1c(=O)[nH]c(=O)c2c1nc(N1CCCCCC1)n2CC(N)=O	14µM*	-3%	-11%	-18%[1.9 µM]	20%	-5%
Cc1c(-c2ccccc2)oc2c(C(=O)N3CCN(c4ccc([N+](=O)[O-])cc4)CC3)cccc2c1=O	3.5µM*	-4%	4µM*	-25%[10 µM]	-4%	-18%
C=CCNC(=S)/C(=C(\[O-])c1ccc(Cl)cc1)[n+]1ccccc1	14µM*	u	4%[9.22 µM]	3%[10 µM]	u	x
CCC(CC)C(=O)Nc1cccc(C(=O)Nc2nccs2)c1	0%	6%	-18%	4%	-3%	-12%
CCOC(=O)c1ccccc1OC(=O)CS(=O)c1ccccc1[N+](=O)[O-] (stereo not given)	22µM*	-25%	21%	-31%	-12%	x
Cn1cccc1CC(=O)NNC(=S)NC(=O)c1ccc(F)cc1	x	u	-14%[9.22 µM]	-8%[10 µM]	x	x
COc1cccc(C(=O)Nc2nc(C)cs2)c1	8%	2%	6%	-50%	6%	u
CC(C)(C)c1ccc(S(=O)(=O)NCc2ccc(C(=O)N3CCCC3)cc2)cc1	4µM*	4%	2%	14%[10 µM]	-2%	u
CCOC(=O)c1c(O)c2ccccc2n(CC)c1=O	4%	u	11%	16%[10 µM]	3%	x
